Source: PubChem BioAssay (NCI)
Compounds without any hit were thinned out: in the full panel of roughly 83,000, 20% have a hit.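 48-hour exposure, single concentration, 96-well plates; percent growth endpoint where 0 means no net growth. Active: below 10.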 A number with no mark means an inactive call. Calls of active or inactive are those of the source.

Each compound was assayed on SR leukemia (assay: NCI-60 one-dose screen, 48 h (100 = growth as untreated, 0 = no growth, -100 = all killed)). Conditions: 10 µM.

Point of comparison: `O=C1OCC2=C1C(c1ccc(Cl)c(Cl)c1)c1cc3c(cc1N2CCO)OCCO3` (stereo not drawn), growth 27.9%. Against it:
- CCCCCCCCCCCCCCCCCCOCC(COCCOCC[N+]1(CCCCCC(=O)[O-])CCCC1)Oc1ncccn1 (stereo not drawn) — higher, 29.9%
- CC/C(=N\N=C(/CC)c1ccc(Br)cc1)c1ccc(Br)cc1 — higher, 96.9%
- COc1cc2nc(Nc3cccc(NC(C)=O)c3)nc(N)c2cc1OC — higher, 107%
- Cc1nc2ccc(CN(C)c3ccc(C(=O)N[C@@H](CCC(=O)O)C(=O)O)s3)cc2c(=O)[nH]1 — higher, 44.6%
- CCCCCCCCN(CCCCCCCC)CCCCCCCCCN1CCCc2cc(OC)ccc21 — higher, 77.5%
- Nc1ncnc2[nH]c(=O)[nH]c12 — lower, 26.1%
- COc1ccc2c(c1)sc1nc(-c3ccccc3)c(-c3cccnc3)n12 — higher, 86.6%
- C=C(Cl)[C@@](Cl)(CBr)CC[C@@H](Br)C(C)(C)Cl — higher, 75.6%
- C[N+](C)(C)c1ncnc2nc[nH]c12 — higher, 78.4%
- COC(=O)[C@@H]1[C@H](O)[C@H](C)[C@H](O)[C@@](C)(O)/C=C\C=C(C)C(=O)Nc2c(C)c(OC(C)=O)c3c(c2O)C(=O)C(C)=C2OCOC(=C23)C(C)=C[C@@](C)(O)[C@H](O)[C@@H](C)[C@H]1OC(C)=O — higher, 92.1%

These compounds were tested on RPMI-8226 leukemia in the same assay as above. Conditions: 10 µM.

Point of comparison: `CCc1ccc2c(c1)N(CCO)C1=C(C(=O)OC1)C2c1ccccc1` (stereo not drawn), growth 101%. Against it:
- CCN(CC)CCNc1ccc(CO)c2oc3cc(Cl)ccc3c(=O)c12 — lower, 85.7%
- O=C(O)C(SC(C(=O)O)c1ccccc1)c1ccccc1 (stereo not drawn) — higher, 102%
- COc1ccc(-c2nc3ccccn3c2-c2nnc(-c3cc(OC)c(OC)c(OC)c3)o2)cc1 — lower, 75.1%
- N#Cc1c(C#N)c(SSc2c(C#N)c(C#N)c(N)n2-c2ccccc2)n(-c2ccccc2)c1N — higher, 125%
- Cc1ccc(-c2nc(/C=C3/C(=O)N(C)c4ccc(F)cc43)c3ccccn23)cc1 — higher, 115%
- NC1=NC(=O)C(c2ccccc2)(c2ccccc2)S1 — lower, 96.3%
- CCCN(CCC)CCC(O)c1cc2c(c3ccccc13)CCCC2 (stereo not drawn) — lower, 86.1%
- COc1ccc2c(c1)/C(=C\c1c[nH]c3ccc(OC)cc13)C(=O)N2 — lower, 36.7%
- Nc1ccn(C2CC(O)C(CO)O2)c(=O)n1 (stereo not drawn) — higher, 112%
- COc1cccc(C2C3=C(COC3=O)N(CCO)c3cc(OC)ccc32)c1 (stereo not drawn) — lower, 20.6%
- CCCC1(CC(=O)O)OCCc2c1[nH]c1ccccc21 (stereo not drawn) — lower, 99.9%
- COc1ccc(N2C(=O)C3c4[nH]c5ccc(OCc6ccccc6)cc5c4C4CCC(C(C)C)CC4C3C2=O)cc1 (stereo not drawn) — lower, 86.9%
- O=C(CC(C(=O)c1ccccc1)N1CCOCC1)c1ccccc1 (stereo not drawn) — lower, 40.5%
- NC(=O)SCC(=O)Nc1ccc(S(N)(=O)=O)cc1 — higher, 108%
- COc1ccc2nc3cc(Cl)ccc3c(NCCNCC(C)O)c2c1 (stereo not drawn) — lower, 19.8%

For `CCN(CC)CCSCCCNc1c2ccc(Cl)cc2nc2ccc(OC)cc12`, the growth was -22.9% (active).
`CN1CC[C@@H](c2c(O)cc(O)c3c(=O)cc(-c4ccccc4Cl)oc23)[C@@H](O)C1` was tested, and the growth was -32.3% (active).
In the case of `Cc1cccc2c(NCCN(C)C)c3cccc(C(=O)NCCN(C)C)c3nc12`, the growth is reported as -34.6% (active).
With `C=C(C(=O)c1ccccc1)C(NC(C)(C)C)c1ccccc1` (stereo not drawn) the growth was -3.32% (active).
In the case of `CN(C)C(=S)N/N=C\C=N/NC(=S)N(C)C`, the growth is reported as 0.534% (active).
In the case of `C=C(NC(=O)C(=C)NC(=O)c1csc(C2=NC3c4csc(n4)C4NC(=O)c5csc(n5)C(C(C)(O)C(C)O)NC(=O)C5CSC(=N5)/C(=C/C)NC(=O)C(C(C)O)NC(=O)c5csc(n5)C3(CC2)NC(=O)C(C)NC(=O)C(=C)NC(=O)C(=C)NC(=O)C(C(C)C)NC2C=Cc3c(C(C)O)cc(nc3C2O)C(=O)OC4C)n1)C(N)=O` (stereo not drawn), the growth is reported as -37.1% (active).
`COc1ccc2nc3ccccc3c(NCCNCC(C)O)c2c1` (stereo not drawn) was tested, and the growth was -1.19% (active).
For `CN(C)CCN1C(=O)c2cccc3cc(N)cc(c23)C1=O`, the growth was 1.78% (active).
For `CC(C)C[C@H](NC(=O)[C@H](Cc1cccc2ccccc12)NS(=O)(=O)c1cccc2cccnc12)B(O)O`, the growth was -36.7% (active).
`CCCCN(CCCC)CCCCCCCCC(O)c1cc2ccccc2c2ccccc12` (stereo not drawn) was tested, and the growth was -7.55% (active).
For `O=C(CCCCCCC(=O)Nc1cccnc1)NO`, the growth was -14.9% (active).
